The values below come from PubChem BioAssay AID430 (Sanford-Burnham Center for Chemical Genomics, 2006).

The campaign covered roughly 63,000 compounds. About 1,100 (1.7%) were called active. Rule as the data show it: active = cytotoxicity above about 50%; inactive = the rest. The full list was thinned out, with actives kept by preference. Measured potencies and affinities stand elsewhere.

The experiment can be described thus: HPDE-C7 pancreatic duct cell viability loss – fluorescence, HTS (AID 430).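 Also: cells exposed to compound for 48 hours before viability readout; 0% = vehicle and 100% = reference cytotoxic drug.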 Particulars: HPDE-C7 pancreatic duct cells viability, at 10 µM, stronger effect = higher value.
Regarding `CCc1cc2c(N3CCN(c4nnc(CC)s4)CC3)ncnc2s1`, the cytotoxicity was 15.2% (inactive). The value for `CC(Sc1ccccc1)C(=O)Nc1ccc(S(=O)(=O)N2CCOCC2)cc1` (stereo unspecified) was -9.5% (inactive).

As for `COc1ccc(C(=O)CSc2nnc(-c3ccccn3)n2Cc2ccco2)cc1`, the cytotoxicity is -5% (inactive). Take `CCOC(=O)Cc1csc(NC(=O)CSc2ncnc3c2cnn3-c2ccccc2Cl)n1`: the cytotoxicity was 57.4% (active). To `O=C(c1cccc(OC(F)F)c1)N1CCN(c2ncccn2)CC1` belongs -14.1% (inactive); to `O=S(=O)(NCC1CC1)c1cccc(S(=O)(=O)N2CCCC2)c1`, -7.4% (inactive).

`O=C(CSc1nnc(COc2ccc(Cl)cc2)o1)OC1CCCCC1`: the cytotoxicity was -7.9% (inactive). For the molecule `CCSc1nsc(SCC)c1C(N)=O`, the cytotoxicity was -6.7% (inactive).

As to `O=C(Oc1cccc2cccnc12)c1cccc(-n2cnnn2)c1`, the cytotoxicity was 20.3% (inactive). The value for `COc1ccccc1CNC(=O)c1cc2c(=O)n(C)c3ccccc3c2n1C` was 15.2% (inactive). To `COCCn1nnnc1C(c1ccc(OC)cc1OC)N1CCN(c2ccccc2)CC1` (stereo unspecified) belongs -2% (inactive); to `CCOc1ccc(-c2nnc3ccc(SCC(=O)N4CCN(c5ccccc5)CC4)nn23)cc1`, 56.6% (active).

Take `COc1cc(S(=O)(=O)N2CCN(c3ccccc3)CC2)ccc1Cl`: the cytotoxicity was -12.6% (inactive). To `COc1cccc(CN(Cc2cccnc2)S(=O)(=O)c2ccc(-n3cnnn3)c(C)c2)c1` belongs 4.5% (inactive). Turning to `COc1cc(C2c3c(n[nH]c3C)C(=O)N2c2ccc(Br)cc2)ccc1O` (stereo unspecified), the cytotoxicity was 27.9% (inactive).

Take `CCCCCCC1CC(CSc2ncn[nH]2)OC1=O` (stereo unspecified): the cytotoxicity is 6.8% (inactive). On to `COC(=O)c1ccc(-c2ccco2)n1Cc1nc(-c2ccc(OC)c(OC)c2)oc1C`, for which the cytotoxicity was 71.6% (active).

With `CCCCCc1c(C)nc(NCc2ccccc2)[nH]c1=O`, the cytotoxicity is -8.7% (inactive). To `COc1ccc(OC)c(C2CC(=O)c3c([nH]c(C(=O)OCC4CCCO4)c3C)C2)c1` (stereo unspecified) belongs 8.2% (inactive); to `CCCC(=O)NC(c1ccco1)c1cc(Cl)c2cccnc2c1O` (stereo unspecified), 59.7% (active). On to `CC(C)(C)n1nnnc1C(c1ccc(C#N)cc1)N1CCCC2(CCCCC2)C1` (stereo unspecified), for which the cytotoxicity is 2.3% (inactive). As to `COC(=O)c1ccc(NS(=O)(=O)c2ccc(OC)cc2)cc1`, the cytotoxicity is 2% (inactive). In the case of `CCN(Cc1ccccc1)Cc1cc(OC)cc(OC)c1`, the cytotoxicity was 8% (inactive). The value for `Cc1cccc(C(=O)OCc2cc3ccccc3[nH]c2=O)c1` was 8.5% (inactive); that for `CC(NC(=O)NC1CCCCC1)C(c1cccs1)N1CCOCC1` (stereo unspecified) was -7.5% (inactive); that for `N#Cc1nc(COc2ccc(-c3ccccc3)cc2)oc1NCc1cccnc1` was 61.9% (active).

`Cc1oc(-c2ccc(F)cc2)cc1-c1nn2c(-c3ccco3)nnc2s1`: the cytotoxicity is -18% (inactive). The value for `O=C(Nc1ccccc1Cl)c1c(F)c(F)c(F)c(F)c1F` was -8.2% (inactive); that for `CC(C)c1nnc(NC(=O)CSc2nc3ccccc3s2)s1` was -8.4% (inactive). To `O=C(NCC1CCCO1)C1CCC(CNS(=O)(=O)c2ccccc2)CC1` (stereo unspecified) belongs 13.6% (inactive).

For the molecule `O=C(Nc1ccc(S(=O)(=O)N2CCCc3ccccc32)cc1)C1CCCO1` (stereo unspecified), the cytotoxicity is 3% (inactive). For the molecule `COc1ccc(NC(=O)CN(C)S(=O)(=O)c2cccc3cccnc23)cc1`, the cytotoxicity is -4.1% (inactive). In the case of `FC(F)(F)c1cc(-c2ccco2)nc(NCc2ccco2)n1`, the cytotoxicity is 0.5% (inactive). For the molecule `C=C(C)COc1ccc(-c2nc(N)ncc2Oc2ccc(OC)cc2)c(O)c1`, the cytotoxicity is -10.3% (inactive). To `COc1ccccc1C(=O)N1CCN(c2cccc(C(F)(F)F)c2)CC1` belongs 60.8% (active); to `O=C(CSc1nnnn1Cc1ccccc1)N1CCN(c2ccccc2)CC1`, 7.7% (inactive).

Consider `CCCCC(=O)O[C@]1(C(=O)CO)CC[C@H]2[C@@H]3CCC4=CC(=O)CC[C@]4(C)[C@H]3[C@@H](O)C[C@@]21C`, for which the cytotoxicity was 8.3% (inactive). To `Cc1ccc(-c2noc(COc3ccccc3C)n2)cc1` belongs -19.6% (inactive); to `CCOc1ccc(-c2nc(CSCC(=O)N3CCN(C(=O)c4ccco4)CC3)c(C)o2)cc1`, -10.8% (inactive). In the case of `CCC(CC)C(=O)Nc1cc(NC(=O)C(CC)CC)cc(C(=O)O)c1`, the cytotoxicity is -16.6% (inactive). Turning to `c1cn2c(NC3CCCC3)c(-c3ccc(N4CCOCC4)cc3)nc2cn1`, the cytotoxicity was 2.8% (inactive). To `Cc1ccc(-c2nnn(CC(=O)N(Cc3cccs3)C(C(=O)NC3CCCC3)c3ccco3)n2)o1` (stereo unspecified) belongs 80.5% (active); to `O=C1SC(SCc2ccccc2)=N/C1=C\c1ccco1`, 2.6% (inactive).

With `CC(C)(C)n1nc2c(c1NC(=O)c1ccc(Br)cc1)CS(=O)C2` (stereo unspecified), the cytotoxicity is 0.9% (inactive). To `COc1ccc(CNC(=O)C2CCNCC2)cc1` belongs -3.8% (inactive); to `CC(C)c1nc(N2CCN(C(=O)c3ccco3)CC2)c2c3c(sc2n1)CCCC3`, -21.7% (inactive); to `O=C(c1ccc(F)cc1)C1CCN(CCn2c(=O)[nH]c3ccccc3c2=O)CC1`, 5.4% (inactive). Take `Cc1ccccc1Cn1cc(NC(=O)c2cc3nc(-c4ccco4)cc(C(F)(F)F)n3n2)cn1`: the cytotoxicity was 29.2% (inactive).

For the molecule `CCC1(CC)Nc2ccccc2C(=O)N1c1ccc(NC(C)=O)cc1`, the cytotoxicity is 10.6% (inactive).

As to `COc1ccc(-c2cc3ccccc3n2CC(O)CNC(CO)(CO)CO)cc1` (stereo unspecified), the cytotoxicity is 6.1% (inactive). For `COc1ccc(C(=O)Nc2nc3ccccc3[nH]2)cc1OC`, the cytotoxicity was -5.6% (inactive). To `COc1cc(OC)cc(C(=O)Nc2ccc(-c3nc4ccccc4o3)cc2)c1` belongs 74.2% (active); to `CC(C)N1CC=C2C(C#N)=C(N)C(C#N)(C#N)C(c3ccccc3)C2C1` (stereo unspecified), 12.8% (inactive). To `CN(C)/C=c1\sc2c(C#N)cc(C(=O)c3ccc(Br)cc3)n2c1=O` belongs -29.6% (inactive).

With `O=C(CN1CCN(Cc2ccccc2)CC1)Nc1ccc(Cl)cn1`, the cytotoxicity is 3.5% (inactive). Turning to `O=C(CCN1Cc2ccccc2C1)c1ccc2c(c1)OCCO2`, the cytotoxicity is -7.3% (inactive). Regarding `CC(=O)c1c(C)cc(C)c(CSc2nc(C)cc(=O)[nH]2)c1C`, the cytotoxicity is 51.3% (active). `Cc1cccc(OCCc2nnc(N)s2)c1C`: the cytotoxicity was -15.8% (inactive).

Turning to `CCOC(=O)c1cc(NC(=O)Nc2ccc(OC)c(OC)c2)c(C)nc1C`, the cytotoxicity is 5.7% (inactive). To `O=C(O)c1c[nH]ccc1=O` belongs -18.4% (inactive); to `CN(C)C=C1C(=O)c2ccccc2C1=O`, 29.6% (inactive); to `CC1=C(C(=O)Nc2ccccc2)C(c2ccco2)C(C#N)=C(SCc2ccccc2)N1` (stereo unspecified), 63.1% (active).

For the molecule `Cc1nc2c(C(=O)O)cnn2c(C)c1Cc1ccccc1F`, the cytotoxicity is -26.4% (inactive). To `Cc1cc(NC(c2cccnc2)c2c(C)[nH]c3ccccc23)no1` (stereo unspecified) belongs 5.2% (inactive). To `CCN1CCc2c(C#N)c(N3CCCCC3)nc(NCc3ccccc3)c2C1` belongs 30.7% (inactive). For the molecule `CCn1cc(C(=O)NCCCN(C)c2ccccc2)c(=O)c2cc(S(=O)(=O)N(C)C)ccc21`, the cytotoxicity was 10.5% (inactive).

Take `CC1=C(C(=O)NC(C)c2ccc3c(c2)OCCO3)C2(CCC(C)CC2)OC1=O` (stereo unspecified): the cytotoxicity is 10.7% (inactive). To `Cc1ccc(S(=O)(=O)C(C#N)c2nc3ccccc3nc2N2CCC(C)CC2)cc1` (stereo unspecified) belongs 5.7% (inactive); to `CCSc1nc(N)c2c3c(sc2n1)CN(C)CC3`, -22% (inactive); to `CCN1CCCC1CNC(=O)C1CCCN(S(=O)(=O)c2cccc3nsnc23)C1` (stereo unspecified), 61.7% (active).

As to `CN(C(=O)C12CC3CC(CC(C3)C1)C2)C1CCS(=O)(=O)C1` (stereo unspecified), the cytotoxicity is -5.1% (inactive). To `Cc1ccc(Nc2nc(N3CCOCC3)c3ccccc3n2)cc1` belongs 30.7% (inactive); to `O=C(OCC(=O)N1CCN(C(=O)COC(=O)c2ccncc2)CC1)c1ccncc1`, -7.9% (inactive); to `O=C(Nc1nc(-c2cccs2)cs1)c1ccc(S(=O)(=O)N2CCCC2)cc1`, 6.2% (inactive). To `COc1ccc(CNC(=O)CSc2nnc(C)s2)cc1` belongs -6.3% (inactive); to `NS(=O)(=O)c1ccc(NC(=O)CSC2CCCCC2)cc1`, -4.6% (inactive). Consider `CCC(=O)Nc1ccc(S(=O)(=O)Nc2cccc(C)c2)cc1OC`, for which the cytotoxicity is 3.2% (inactive).

For the molecule `CSc1nc(N)nc(SCC(=O)OC(C)C)c1C#N`, the cytotoxicity was -1.7% (inactive). As to `Cc1ccccc1-c1cc(-c2ccccc2O)n[nH]1`, the cytotoxicity was 25.4% (inactive).

On to `COc1ccc2cc3cc(C(=O)Nc4ccc5c(c4)OCCO5)oc3nc2c1`, for which the cytotoxicity is 2% (inactive). Consider `O=C1CC(c2ccco2)CC(O)=C1C=NCCN1CCNCC1` (stereo unspecified), for which the cytotoxicity is -17.7% (inactive).

Consider `CSc1cccc(-n2cc(-c3ccc4c(c3)OCO4)[nH]c2=O)c1`, for which the cytotoxicity was 52.8% (active).

Regarding `COC(=O)C(C)NS(=O)(=O)c1ccc(NC(C)=O)cc1` (stereo unspecified), the cytotoxicity was -12.8% (inactive).

For `CSCCC(NC(=O)c1ccccc1)C(=O)NCc1ccco1` (stereo unspecified), the cytotoxicity is -8.6% (inactive). In the case of `O=C1COc2ccc3ccccc3c2CN1`, the cytotoxicity was -6.8% (inactive). To `CCOC(=O)/C=C1\SCC(=O)N1CC(=O)Nc1ccccc1OC(F)F` belongs 2.3% (inactive); to `CC(=O)c1ccc(C(=O)Nc2nnc(-c3ccc(Cl)cc3)o2)cc1`, 66.8% (active). The value for `CCC(=O)c1ccc(O)cc1` was -18.7% (inactive); that for `CC(C)n1c(Nn2cnnc2)nc2ccccc21` was 3.1% (inactive).

In the case of `CCCCOc1ccc(C(=O)NC)cc1`, the cytotoxicity is -5.6% (inactive). In the case of `O=C(c1cccc(COc2ccc(Cl)cc2Cl)c1)N1CCN(c2ccccn2)CC1`, the cytotoxicity was 77.5% (active). The value for `COc1ccc2cc(CN(Cc3ccco3)Cc3nnnn3C3CCCCC3)c(=O)[nH]c2c1` was 23.1% (inactive); that for `Cc1ccc(C(=O)Nc2ncc(Cc3ccccc3)s2)o1` was 31.4% (inactive); that for `CC(=O)C(C(C)=O)c1c(Cl)c(O)c(O)c2c(C(=O)c3ccccc3)coc12` was 82.2% (active). To `C/C(=C\c1ccco1)C1C(C#N)=C(N)OC2=C1C(=O)CC(C)(C)C2` (stereo unspecified) belongs -2% (inactive); to `Cc1c(C(=O)N(Cc2cccs2)C2CCS(=O)(=O)C2)oc2ccccc12` (stereo unspecified), -22.1% (inactive).
